The nature of test [1]: qHTS assay to test for compound auto fluorescence at 535 nm (green) in HEK293 cells (AID 720680).
The nature of test [2]: qHTS assay to test for compound auto fluorescence at 460 nm (blue) in HEK293 cell free culture (AID 720681). A digest of the protocol: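 Test compounds were pinned into cell-free culture medium (DMEM with 10% FBS) and fluorescence was read directly at Ex/Em 405/460 nm. Signals were expressed as fluorescence equivalents of triamterene, with DMSO vehicle as control.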
(In qHTS, concentration-response curves come from the screen itself.)

Test [3] is described as follows: qHTS assay to test for compound auto fluorescence at 535 nm (green) in HEK293 cell free culture (AID 720682). A digest of the protocol: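 Fluorescein serves as the green reference fluorophore; each compound's intrinsic emission at 535 nm (excitation 485 nm) is reported as an equivalent amount of that dye, measured in serum-containing DMEM without cells.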
Test [4] can be described thus: qHTS assay to test for compound auto fluorescence at 590 nm (red) in HEK293 cell free culture (AID 720683). The gist of the method: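 Tox21 10K library compounds were pinned into cell-free DMEM with 10% FBS and fluorescence was read at excitation 540 nm. Activity is expressed as Rose Bengal sodium equivalency.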
Test [5] is described as follows: qHTS assay to test for compound auto fluorescence at 590 nm (red) in HepG2 cell free culture (AID 720684). The gist of the method:
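Measured in medium alone (MEM containing 10% FBS) following pintool addition of compound; emission at 590 nm with 540 nm excitation, referenced to Rose Bengal sodium.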

Test [6] can be described thus: qHTS assay to test for compound auto fluorescence at 460 nm (blue) in HepG2 cell free culture (AID 720685). A digest of the protocol: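 Compound (23 nL) or DMSO pinned into cell-free MEM with 10% FBS; blue fluorescence read at 405/460 nm excitation/emission, expressed as auto-fluorescence equivalency to triamterene.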
The nature of test [7]: qHTS assay to test for compound auto fluorescence at 535 nm (green) in HepG2 cell free culture (AID 720686).
Test [8] in a line: qHTS assay to test for compound auto fluorescence at 460 nm (blue) in HepG2 cells (AID 720687). A digest of the protocol:
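Cells (2,000/well in MEM with 10% FBS) attached overnight at 37 C, then were exposed to compound or DMSO for 1 hr at 37 C, 5% CO2. Fluorescence read at Ex/Em 405/460 nm, expressed as triamterene-equivalent signal.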

The target in test [9] is Glucocorticoid receptor (Homo sapiens) (UniProt P04150). The test is described as follows: qHTS assay to identify small molecule agonists of the glucocorticoid receptor (GR) signaling pathway (AID 720691; active = well fitted activation curve with a large enough effect in the signal ratio in the repeat runs, not every such curve was filed as active; inconclusive = weak or mixed curves, or effect the other way; inactive = no such curve, though single readings can be large or run the other way; the % refers to the signal ratio; also: potency is read from the fitted curve at half-maximal effect). Particulars: GR-bla HeLa, beta-lactamase reporter ratio, 18 h; activation: at 62.4 µM (top of the series). The gist of the method: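 qHTS in GR-bla HeLa cells: 4 h settling at 37 C/5% CO2, 18 h compound incubation at 37 C, 2 h LiveBLAzer B/G FRET substrate at room temperature, fluorescence intensity measured.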
Glucocorticoid receptor (Homo sapiens), sequence (P04150 whole entry, looked up): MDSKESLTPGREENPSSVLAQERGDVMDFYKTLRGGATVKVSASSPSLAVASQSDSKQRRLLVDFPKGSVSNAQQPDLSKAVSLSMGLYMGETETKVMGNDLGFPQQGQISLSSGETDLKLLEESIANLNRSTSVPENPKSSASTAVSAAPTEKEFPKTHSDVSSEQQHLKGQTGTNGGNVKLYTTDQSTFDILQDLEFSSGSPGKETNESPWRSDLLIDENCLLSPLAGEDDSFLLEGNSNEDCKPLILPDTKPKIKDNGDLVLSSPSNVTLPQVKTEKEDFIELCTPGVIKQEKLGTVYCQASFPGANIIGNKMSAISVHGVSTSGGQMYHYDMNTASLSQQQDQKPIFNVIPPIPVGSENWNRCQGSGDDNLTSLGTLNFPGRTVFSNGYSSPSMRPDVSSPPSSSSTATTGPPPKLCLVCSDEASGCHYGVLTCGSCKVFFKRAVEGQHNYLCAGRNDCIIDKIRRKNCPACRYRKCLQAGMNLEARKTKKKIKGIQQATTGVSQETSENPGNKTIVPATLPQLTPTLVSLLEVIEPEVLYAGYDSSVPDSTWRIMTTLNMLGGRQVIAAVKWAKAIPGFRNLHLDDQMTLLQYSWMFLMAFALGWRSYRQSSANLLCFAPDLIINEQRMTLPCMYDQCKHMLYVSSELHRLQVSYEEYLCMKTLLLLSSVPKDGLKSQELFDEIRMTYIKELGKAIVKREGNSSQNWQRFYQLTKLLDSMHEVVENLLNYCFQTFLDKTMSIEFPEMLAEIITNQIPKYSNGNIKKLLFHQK

The source made the active and inactive calls. Unless noted, calls follow the shape of the dose curve; as a rule, active = well fitted curve in the direction sought with a large enough effect in the repeat runs; inconclusive = weak or mixed curves; inactive = flat fitted curve, though single readings scatter. Positions of bridges follow the written chain, without caps; N, C: chain ends. Non-standard residues stand in square brackets, D forms with d. Residues, ends and D or L forms follow the SMILES beside them. *: point of attachment. X2 = CC[C@H](C)CCCCC(=O)*; Dab = NCC[C@H](N)C(=O)O

Regarding `CCN(CC)CCCC(C)Nc1cc(/C=C/c2ccccc2Cl)nc2cc(Cl)ccc12` (centres undefined), the Potency result in test [1], in test [2], in test [3], in test [4], in test [5] and in test [7] was “inactive” throughout. For the same compound, in [9], the Potency entry was “inactive”. Also, the result in test [6] and in [8] was inactive.

`C[C@]12CCC(=O)C=C1CC[C@@H]1[C@@H]2[C@@H](O)C[C@@]2(C)[C@H]1CC[C@]2(O)C(=O)COP(=O)(O)O`: the Potency result in test [1], in test [2], in [3], in [4], in test [5] and in test [7] was “inactive” throughout. Further, the outcome in [6] and in test [8] was inactive. The Potency in test [9] was 674 nM [inconclusive] (active).

Consider `CC[C@H](C)CCCCC(=O)N[C@@H](CCN)C(=O)N[C@H](C(=O)N[C@@H](CCN)C(=O)N[C@H]1CCNC(=O)[C@H]([C@@H](C)O)NC(=O)[C@H](CCN)NC(=O)[C@H](CCN)NC(=O)[C@H](CC(C)C)NC(=O)[C@@H](CC(C)C)NC(=O)[C@H](CCN)NC1=O)[C@@H](C)O` (X2-[Dab]T[Dab][Dab][Dab][dL]L[Dab][Dab]T; lactam 4-C), for which the Potency result in test [1], in test [2], in [3], in test [4], in test [5] and in test [7] was “inactive” throughout. Further, the Potency result in test [9] is “inactive”. The outcome in test [6] and in [8] was inactive.

For `CCCOc1ccc2nc(NC(=O)OC)sc2c1`, the Potency result in test [1], in test [2], in test [3], in [4], in test [5] and in test [7] was “inactive” in each case. Also, in test [9], the Potency entry is “inactive”. The call in [6] and in test [8] was inactive.

Regarding `C=Cc1c(C)c2cc3nc(cc4[nH]c(cc5nc(cc1[nH]2)C(C)=C5CCC(=O)OC)c(CCC(=O)O)c4C)[C@@]1(C)C3=CC=C(C(=O)OC)[C@H]1C(=O)OC`, the Potency result in test [1], in test [2], in test [3], in [4], in [5] and in [7] was “inactive” each time. In addition, in test [9], the Potency result was “inactive”. The outcome in test [6] and in [8] was inactive.

For `O=C(O)CCC/C=C\C[C@@H]1[C@@H](/C=C/[C@@H](O)COc2cccc(C(F)(F)F)c2)[C@H](O)C[C@@H]1O`, the Potency result in [1], in test [2], in test [3], in test [4], in test [5] and in test [7] was “inactive” each time. The Potency entry in test [9] was “inactive”. Also, the result in test [6] and in test [8] was inactive.

Consider `CC(C(=O)O)c1ccc(N2Cc3ccccc3C2=O)cc1` (centres undefined), for which the Potency result in test [1], in [2], in test [3], in [4], in [5] and in test [7] was “inactive” each time. Also, the Potency result in test [9] was “inactive”. Further, the result in [6] and in [8] was inactive.

Take `CCCC(=O)O[C@]1(C(=O)COC(C)=O)CC[C@H]2[C@@H]3C[C@H](F)C4=CC(=O)C=C[C@]4(C)[C@@]3(F)[C@@H](O)C[C@@]21C`: the Potency result in test [1], in test [2], in test [3], in [4], in test [5] and in test [7] was “inactive” throughout. The compound was classed as inactive in test [6] and in test [8]. Besides, the Potency in [9] was 4.3 nM [inconclusive] (active).

With `COc1ccc(C[C@H](C)NC[C@@H](O)c2ccc(O)c(NC=O)c2)cc1`, the Potency result in test [1], in test [2], in test [3], in test [4], in [5] and in test [7] was “inactive” each time. In test [9], the Potency entry is “inactive”. In addition, the compound was called inactive in test [6] and in test [8].

Take `CC(C)(C)C1(O)CCN2CC3c4ccccc4CCc4cccc(c43)C2C1` (centres undefined): the Potency entry in test [1], in test [2], in [3], in [4], in test [5] and in test [7] was “inactive” throughout. The Potency result in test [9] is “inactive”. In addition, the compound was classed as inactive in test [6] and in test [8].

On to `CC(C)CCC[C@@H](C)[C@H]1CC(=O)C2=C3CC[C@H]4C[C@@H](O)CC[C@]4(C)[C@H]3CC[C@@]21C`, for which the Potency entry in test [1], in test [2], in test [3], in test [4], in test [5] and in test [7] was “inactive” each time. The Potency entry in test [9] was “inactive”. The result in [6] and in test [8] was inactive.

With `C=C1c2c(Cl)ccc(O)c2C(O)=C2C(=O)[C@]3(O)C(O)=C(C(N)=O)C(=O)[C@@H](N(C)C)[C@@H]3[C@@H](O)[C@H]12`, the Potency result in [1], in test [2], in [3], in [4], in test [5] and in [7] was “inactive” throughout. For the same compound, the Potency result in test [9] is “inactive”. The call in [6] and in test [8] was inactive.

On to `CNC(=O)[C@H](Cc1c[nH]c2ccccc12)NC(=O)[C@@H](CC(=O)NO)CC(C)C`, for which the Potency result in test [1], in test [2], in test [3], in [4], in test [5] and in test [7] was “inactive” each time. For the same compound, the compound was called inactive in test [6] and in test [8]. In addition, the Potency in test [9] is 15100 nM (active).

On to `O=C(OCc1ccccc1)c1cccnc1`, for which the Potency entry in test [1], in test [2], in [3], in test [4], in test [5] and in test [7] was “inactive” in each case. For the same compound, the Potency result in test [9] was “inactive”. Besides, the compound was called inactive in test [6] and in test [8].

With `O=C(/C=C/c1cccc(F)c1)NC1CC1`, the Potency result in [1], in test [2], in test [3], in test [4], in test [5] and in test [7] was “inactive” throughout. Besides, the Potency result in test [9] was “inactive”. Moreover, the compound was classed as inactive in test [6] and in test [8].

For `CC(C)NCC(O)COc1ccccc1-n1cccc1` (centres undefined), the Potency entry in test [1], in [2], in test [3], in [4], in [5] and in test [7] was “inactive” throughout. In addition, the Potency entry in test [9] is “inactive”. Besides, the compound was called inactive in test [6] and in test [8].

`COc1cc(C)c(/C=C/C(C)=C/C=C/C(C)=C/C(=O)O)c(C)c1C`: the Potency entry in test [1], in test [2], in test [3], in [4], in test [5] and in [7] was “inactive” each time. Further, the Potency entry in [9] is “inactive”. Further, the outcome in test [6] and in test [8] was inactive.

`CC1(C)S[C@@H]2[C@H](NC(=O)C3(N)CCCCC3)C(=O)N2[C@H]1C(=O)O`: the Potency result in test [1], in test [2], in [3], in test [4], in [5] and in [7] was “inactive” in each case. Besides, the Potency result in [9] was “inactive”. The result in test [6] and in test [8] was inactive.

For the compound `C[C@H]1[C@@H](OC(=O)CCC(=O)O)O[C@@H]2OC3(C)CC[C@H]4[C@H](C)CC[C@@H]1[C@@]24OO3`, the Potency result in [1], in test [2], in [3], in [4], in [5] and in test [7] was “inactive” in each case. Besides, the Potency result in test [9] was “inactive”. Besides, the result in test [6] and in test [8] was inactive.

Consider `CCCC1([C@H](O)C/C=C/[C@H]2[C@H](O)CC(=O)[C@@H]2CCCCCCC(=O)OC)CCC1`, for which the Potency entry in test [1], in [2], in test [3], in [4], in test [5] and in test [7] was “inactive” each time. For the same compound, in test [9], the Potency entry was “inactive”. The outcome in test [6] and in test [8] was inactive.

As for `CCC(Cc1c(I)cc(I)c(O)c1I)C(=O)O` (centres undefined), the Potency entry in test [1], in test [2], in test [3], in [4], in test [5] and in [7] was “inactive” each time. Moreover, the Potency result in [9] was “inactive”. For the same compound, the compound was classed as inactive in test [6] and in [8].

These data come from PubChem BioAssay (Tox21).
